Bioassay records: PubChem, National Center for Advancing Translational Sciences (NCATS)
Sampled rows, rich in hits. Any-hit rate of the full collection: about 1.3%.
FEN1 inh: human FEN1 inhibition | actives 0.35% (n = 390,000) | AID 588795 | Recombinant FEN1 flap cleavage, fluorescence, 15 min | Potency, µM (highest dose often 114 µM), usual class: inhibitors; note: nearly all actives have a fitted effect of over 65% in size
Target sequence (P39748 whole entry, looked up): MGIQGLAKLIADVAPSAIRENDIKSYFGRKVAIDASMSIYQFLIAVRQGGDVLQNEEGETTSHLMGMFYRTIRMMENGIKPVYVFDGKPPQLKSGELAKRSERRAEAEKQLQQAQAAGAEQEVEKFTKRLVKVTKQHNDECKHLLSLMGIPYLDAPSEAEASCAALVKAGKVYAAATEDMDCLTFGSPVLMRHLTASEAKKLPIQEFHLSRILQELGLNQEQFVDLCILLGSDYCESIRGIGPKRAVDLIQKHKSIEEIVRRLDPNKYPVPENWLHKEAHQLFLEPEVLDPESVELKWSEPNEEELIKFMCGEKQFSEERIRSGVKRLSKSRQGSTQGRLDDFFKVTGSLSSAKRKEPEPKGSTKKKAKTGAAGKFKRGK
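Steps: FEN1 (10 nM) dispensed; compound added by pin tool; 15 min at room temperature; substrate added to 50 nM final; reads at 0 min and 15 min; data normalized and fitted (four-parameter Hill).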
WRN inhibitor: inhibitors of human WRN helicase | Q14191 | WRN helicase unwinding, fluorescent forked duplex, kinetic | Potency, µM (series often up to 114 µM), most hits filed as inhibitors | actives 0.46% (n = 360,000); note: nearly all actives have a fitted effect of over 55% in size
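Fluorescence dequenching readout, ex 525 nm/em 598 nm, kinetic mode: forked duplex DNA (100 nM final) with adjacent fluorophore and quencher unwound by WRN (20 nM final) with 2 mM ATP. Compound preincubation 15 min, room temperature.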
Tb PGK inh: inhibitors of T. brucei phosphoglycerate kinase. PGK/GAPDH coupled, Kinase-Glo luminescence, 60 min. P07378. Potency, µM (titrated, usually from 57.5 µM), usual class: inhibitors. actives 0.043% (n = 380,000); note: nearly all actives have a fitted effect of over 60% in size
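Recombinant glycosomal PGK reaction used 1,3-bisphosphoglycerate generated in-well by GAPDH (100nM final) in 100mM TEA pH 7.6, 5mM MgCl2, 0.01% Tween-20. After 60 minutes at room temperature, ATP was read by Kinase-Glo Plus luminescence end-point.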
PI5P4K alpha inh: blocks human PI5P4K alpha kinase activity; max response, %; PI5P4Kalpha enzyme, ADP-Glo luminescence, 60 min; active compounds read low; actives 1.2% (n = 330,000); P48426; active = max response of -50% or lower; inconclusive = between -30% and -50%; inactive = -30% or higher; note: value at the top dose of about 77 µM
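qHTS, 1536-well: enzyme/substrate mix, compound by pin tool, 5 microM ATP final; RT 60 min; ADP-Glo reagents 1 (45 min) then 2 (30 min); luminescence.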
Pin1 inh: human Pin1 inhibition. Q13526. Pin1 FP peptide displacement, HiFluor488, 10 min. Potency, µM (highest dose often 115 µM), usual class: inhibitors. actives 0.009% (n = 390,000); active = well fitted inhibition curve with a large enough effect in the polarisation, with a control signal flat, not every such curve was filed as active; inconclusive = small, poorly fitted or top-dose-only effect, or effect the other way, or a change in a side signal; inactive = no such curve, though single readings can be large or run the other way; the % refers to the polarisation
Target sequence (Q13526 whole entry, looked up): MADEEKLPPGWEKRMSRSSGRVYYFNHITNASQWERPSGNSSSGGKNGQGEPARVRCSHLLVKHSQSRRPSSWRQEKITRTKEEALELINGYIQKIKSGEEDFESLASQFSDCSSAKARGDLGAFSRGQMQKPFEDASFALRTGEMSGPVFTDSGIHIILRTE
Glioma ERSR ind: induces the endoplasmic reticulum stress response in human glioma cells; actives 0.02% (n = 420,000); AID 602332; U87-MG GRP78 promoter luciferase reporter, 16 h; Potency, µM, usual class: activators; note: series mostly up to about 76 µM; nearly all actives have a fitted effect of over 35% in size
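Stably transfected U87-MG glioma cells carrying a GRP78-based luciferase sensor; 16 h compound incubation. Luminescence end-point read 10 min after Bright-Glo addition at room temperature.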
Hits are given with their value; – = inactive; ? = inconclusive; · = not tested or not shown; [ ] = dose if it differs, or a comment. Unless noted, calls come from the whole dose curve; as a rule, active = well fitted curve in the direction sought with a large enough effect; inconclusive = small, poorly fitted or top-dose-only effect, or another doubt; inactive = no such curve, though single readings can be large; an effect the other way counts as inactive or inconclusive.

SMILES	FEN1 inh	WRN inhibitor	Tb PGK inh	PI5P4K alpha inh	Pin1 inh	Glioma ERSR ind
COc1ccc(CNc2ncnc3ccc(-c4ccoc4)cc23)c(OC)c1	·	·	·	·	·	–
Cc1cc2c(s1)c1cnn(Cc3c(F)cccc3C(F)(F)F)c(=O)c1n2C	·	·	·	·	–	·
CCCCCC(=O)Cc1cc(O)cc2c1C(=O)Oc1cc(O)c(C(=O)O)c(CCCCC)c1O2	?	45µM	–	-76	·	–
Cc1cnc(C=NNC(N)=S)c2cccc(N)c12	?	?	–	-53	?	–
N#C/C(=C(/O)CCl)c1nc2ccccc2[nH]1	–	–	–	–	?	25µM
CCc1nc2ccc(C(=O)NCCc3ccc(OC)c(OC)c3)cc2nc1CC	–	–	–	–	–	–
O=C(/C=C/c1ccc(O)c(O)c1)NC(=O)c1ccccc1O	?	56µM	–	?	?	–
COc1cc(-c2cnc3c(NC=O)cc(-c4ccc(N5CCN(C)CC5)cc4)cn23)cc(OC)c1OC	·	50µM	·	–	·	–
Clc1ccc(Cn2c(/C=C/c3ccco3)nc3ccccc32)cc1	–	–	–	-78	–	–
C/C(=N/NC(=O)c1cc2ccccc2cc1O)c1ccco1	–	–[11.6 µM]	–	-64.5	–	–
CC(=O)Oc1ccc(-c2cc3ccccc3oc2=O)cc1	–	–	–	–	–	–
CCOC(=O)C1=C(C)N(CCCC(=O)O)C(=O)NC1c1ccccc1 (stereo not given)	–	–	–	-57	–	–
C=CCc1cccc2cc(C(=O)O)c(=O)oc12	–	–	–	–	–	–
Cc1ccc(C(C)CCN2CCOc3ccc(CN4CCOCC4)cc3C2)o1 (stereo not given)	·	·	·	·	·	–
O=C(CNC(=O)C1CCCCC1)OC(C(=O)Nc1cc(C(F)(F)F)ccc1Cl)c1ccccc1 (stereo not given)	·	·	·	·	–	·
Cc1nc(SCC(=O)c2ccccc2)n[nH]1	–	–	–	-53	–	–
O=C(c1ccco1)N1CCN(C(=O)c2cc(-c3ccncc3)nc3ccc(Br)cc23)CC1	–	–	–	–	?	–
COCc1ccc(C(=O)N2CCOc3ccc(CN4CCN(c5ccc(F)cc5)CC4)cc3C2)o1	·	·	·	·	·	–
Cc1ccc(/C=C/C(=O)O)cc1S(=O)(=O)N(CCO)CCO	–	–	–	-59	–	–
Cc1cccc(NC2=Nc3ccccc3N3C2=Nc2c(c(C)nn2-c2ccccc2)C3c2ccc(O)c(O)c2)c1 (stereo not given)	–	–	–	-92	?	–
O=S(=O)(O)c1ccc2c(N=Nc3ccc(S(=O)(=O)O)c4ccccc34)c(O)c(S(=O)(=O)O)cc2c1	10µM	·	·	·	·	–
O=C(Nc1ccccc1C(F)(F)F)NC1(C(=O)N2CCOCC2)CCCCC1	–	?	–	-88	?	–
COc1cc2ncnc(N(C)Cc3csc(C)n3)c2cc1-c1ccc2c(c1)OCO2	·	·	·	·	–	·
CCCNC(=O)c1ccc2snnc2c1	–	–	–	–	–	–
CCC(=O)Nc1ccc(C(=O)CSc2nnc(-c3ccccc3F)n2C2CC2)cc1	–	–	–	-51	–	–
SMILES	FEN1 inh	WRN inhibitor	Tb PGK inh	PI5P4K alpha inh	Pin1 inh	Glioma ERSR ind
CN(CC(=O)N1CCOCC1)Cc1c(Cl)cccc1NC(=O)c1ccccc1	·	·	·	·	·	–
COc1ccc(Cl)cc1NC(=S)NNC(=O)C1(C)CC1(Cl)Cl (stereo not given)	–	–	–	-52	–	–
CCCC(=O)OC/C(O)=C(\C#N)c1nc2ccccc2[nH]1	–	–	–	–	?	–
O=C(N/N=C/c1ccc(OC(=O)c2ccccc2)c([N+](=O)[O-])c1)c1ccc(O)cc1	–	–	–	-79	–	–
COc1ccccc1C1CN(CCNC(=O)c2ccc3c(c2)OCCO3)Cc2ccccc2O1 (stereo not given)	·	·	·	·	·	–
Cc1ccc(/C(N)=N/OC(=O)Cc2cccs2)cc1	–	–	–	–	–	–
CCN(CC)c1ccc(/C=C/C2=C3C=CC=CC3NC=C2)cc1 (stereo not given)	16µM	·	·	·	·	–
CCOC(=O)/C=C1\SCC(=O)N1CC(=O)Nc1ccc(OC)c(OC)c1	–	–	–	–	–	–
Cc1ccccc1OCc1nnc(SC(C)C(=O)O)n1-c1ccccc1 (stereo not given)	·	–	–	-54	·	–
Cc1cccc(CNC(=O)c2cnn(-c3nccc(-c4cc5ccccc5o4)n3)c2C2CC2)n1	·	·	·	·	·	–
CN(C)S(=O)(=O)c1cccc(NC(=S)N/N=C/c2cc(Br)ccc2O)c1	?	–	–	-61	?	–
Cc1cnc(-n2ncc(C(=O)NCCN3CCOCC3)c2C2CC2)nc1-c1cccs1	·	·	·	·	·	–
COc1ccc(-n2c(SCC(=O)Nc3cc(C(=O)O)ccc3C)nc3ccccc3c2=O)cc1Cl	–	–	–	-63.9	–	–
O=C(CSc1nnc(-c2ccco2)n1CC1CCCO1)c1ccc(F)cc1 (stereo not given)	–	79.4µM	–	?	–	–
O=C(O)c1ccc(N2C(=O)c3cccc4cccc(c34)C2=O)cc1	–	–	–	–	–	–
Cc1ccccc1-n1cc(CNC(=O)CN2Cc3ccccc3OC(C)C2)cn1 (stereo not given)	·	·	·	·	·	–
CC(C)Cn1c(N)c(C(=O)COC(=O)c2cc(-c3ccco3)nc3ccccc23)c(=O)n(C)c1=O	?	?	–	-97	–	–
O=C(CNC(=O)C1CCCCCC1)OC(C(=O)Nc1cc(C(F)(F)F)ccc1Cl)c1ccccc1 (stereo not given)	·	·	·	·	–	·
COc1cc(C2C(C#N)=C(N)Oc3n[nH]c(-c4cccnc4)c32)cc(Br)c1O (stereo not given)	–	–	–	-63	–	–
O=C1c2ccc(O)c(O)c2C(=O)c2c(O)ccc(O)c21	·	·	·	·	·	–
CCCc1[nH]nc2c1C(C1CCCCC1)C(C#N)=C(N)O2 (stereo not given)	–	–	–	–	–	35µM
O=C(COC(=O)/C=C/c1ccco1)Nc1ncc(C(F)(F)F)cc1Cl	–	?	13µM	–	?	–
O=C(O)c1ccc(N2C(=O)CC(N3C(=O)/C(=C/c4ccc(Cl)cc4)SC3=S)C2=O)cc1 (stereo not given)	–	–[11.6 µM]	–	-64	–	–
CCCNC(=O)NS(=O)(=O)c1ccc(Cl)cc1	–	–	–	–	–	–
C=C(C)[C@@H]1CC[C@]2(C(=O)O)CC[C@]3(C)[C@H](CCC4[C@@]5(C)CC[C@H](O)C(C)(C)[C@@H]5CC[C@]43C)[C@@H]12 (stereo not given in full)	·	·	·	·	·	–
SMILES	FEN1 inh	WRN inhibitor	Tb PGK inh	PI5P4K alpha inh	Pin1 inh	Glioma ERSR ind
CN(C)CCCNC(=O)c1ccccn1	–	–	–	·	–	–
Cc1ccc(S(=O)(=O)N(CC(O)Cn2c3ccccc3c3ccccc32)c2cccc(C(=O)N(C)C)c2)cc1 (stereo not given)	89µM	·	–	·	?	–
COc1ccc(C2=CC3=C(Br)C(=O)C(C)(OC(=O)C4CCCC4)C(=O)C3=CO2)cc1 (stereo not given)	?	?	18µM	-68	?	–
O=C1CSC(=S)N1/N=C/c1cc(Br)c(O)c(Br)c1	22.4µM	20µM	?	-105.5	?	–
O=C1c2cccc3cccc(c23)C(=O)C1(O)O	1µM	20µM	–	?	?	–
Cc1ccc(C2C(C#N)=C(N)Oc3n[nH]c(-c4ccccc4)c32)o1 (stereo not given)	–	?	–	-67	–	–
